Cycloheximide cs: counter-screen for Shiga toxin inhibitors: cycloheximide protein synthesis inhibition; 12% of 300,000 active; cell reporter, cycloheximide protein synthesis inhibition counterscreen; max response, %; in the data active = max response mostly above about 13%, no sharp cut-off; inactive = mostly below about 14%; note: read at 38.3 µM for the half of the compounds with a filed dose; 0% is about no effect
LmPK inhibitor: blocks Leishmania mexicana pyruvate kinase activity; Potency, µM (top dose mostly 57.5 µM), inactives show at the highest dose activity change, negative = inhibition, most hits filed as inhibitors; purified LmPK, Kinase-Glo ATP luminescence, 1 h; AID 1721; Q27686; 0.37% of 290,000 active; note: potency is the fitted concentration of half-maximal effect; % is set by controls: 0 for no effect and ±100 for the full control effect
Target sequence (Q27686 whole entry, looked up): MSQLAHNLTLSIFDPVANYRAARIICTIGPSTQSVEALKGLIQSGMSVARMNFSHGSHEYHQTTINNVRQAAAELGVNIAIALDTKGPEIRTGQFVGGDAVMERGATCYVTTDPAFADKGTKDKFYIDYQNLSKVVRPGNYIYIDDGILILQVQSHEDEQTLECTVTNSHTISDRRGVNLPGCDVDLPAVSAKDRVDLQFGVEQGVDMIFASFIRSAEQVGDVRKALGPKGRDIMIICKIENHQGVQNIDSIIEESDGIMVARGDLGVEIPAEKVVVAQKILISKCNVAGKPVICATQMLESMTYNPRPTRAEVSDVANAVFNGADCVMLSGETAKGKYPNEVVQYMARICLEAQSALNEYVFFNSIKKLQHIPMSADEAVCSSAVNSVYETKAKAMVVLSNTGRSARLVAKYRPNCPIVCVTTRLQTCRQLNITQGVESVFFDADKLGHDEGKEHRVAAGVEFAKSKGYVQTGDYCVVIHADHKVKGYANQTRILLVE
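Pyruvate kinase activity monitored as ATP production (luciferase luminescence). Conditions: 0.1 nM enzyme, 0.5 mM PEP, 0.1 mM ADP, 1 h, RT; normalized against uninhibited and no-enzyme wells.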
Tb PYK inh: T. brucei pyruvate kinase inhibition; Q57TT1; TbPYK enzyme, Kinase-Glo Plus ATP luminescence, 45 min; Potency, µM (series often up to 76.8 µM), for inactives: at the highest dose activity, negative = inhibition, actives largely listed as inhibitors; 0.12% of 410,000 active; note: potency is the fitted concentration of half-maximal effect; % is set by controls: 0 for no effect and ±100 for the full control effect; nearly all actives have a fitted effect of over 50% in size
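Quantitative HTS: titrated library compounds versus trypanosomal pyruvate kinase in TEA buffer (pH 7.2) containing KCl, MgCl2, BSA and Tween-20. Reactions were initiated with ADP, 130 uM final. Kinase-Glo Plus luminescence was read after 45 min at RT.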
Sm TGR inh: blocks Schistosoma mansoni thioredoxin glutathione reductase; Q962Y6; purified TGR, DTNB reduction, TNB absorbance 405 nm; Potency, µM (highest dose often 114 µM), inactives show at the highest dose activity change, negative = inhibition, most hits filed as inhibitors; 3% of 360,000 active; AID 485364; note: potency is the fitted concentration of half-maximal effect; % is set by controls: 0 for no effect and ±100 for the full control effect; nearly all actives have a fitted effect of over 60% in size
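Kinetic colorimetric format: TGR-catalysed, NADPH-driven DTNB reduction monitored via TNB absorbance. Enzyme dispensed at 20 nM; compound exposure 15 min at room temperature before reaction start.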
Giardia FBPA inh: blocks Giardia fructose-bisphosphate aldolase activity; purified Giardia FBPA; AID 2451; 0.71% of 290,000 active; A8B2U2; Potency, µM (titrated, usually from 59.6 µM), for the others: at the top dose activity, negative = inhibition, actives largely listed as inhibitors; note: potency is the fitted concentration of half-maximal effect; % is set by controls: 0 for no effect and ±100 for the full control effect; nearly all actives have a fitted effect of over 55% in size
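Giardia FBPA (40 nM reagent) was preincubated 10 min at RT with compound (up to 57.5 uM final), then substrate plus GAPDH/TPI/NAD/arsenate coupling system with diaphorase/resazurin was added; resorufin fluorescence (525/598 nm) was read after 20 min.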
Shiga toxin inh: Shiga toxin inhibition. inhibition, % at 38.7 µM. AID 2315. Vero cells, Shiga toxin protein synthesis inhibition reporter. 9.2% of 290,000 active; in the data active = inhibition mostly above about 28%, no sharp cut-off; inactive = mostly below about 43%; note: 0% is about no effect
An asterisk follows results filed as active. Shown is part of a subset that was picked to be rich in hits. Unless noted, calls come from the whole dose curve; as a rule, active = well fitted curve in the direction sought with a large enough effect; inconclusive = small, poorly fitted or top-dose-only effect, or another doubt; inactive = no such curve, though single readings can be large; an effect the other way counts as inactive or inconclusive.

CC(=O)Nc1cccc(N2C(=O)CC(N3CCC(C(=O)N4CCCCC4)CC3)C2=O)c1 (configuration not stated) was read as Cycloheximide cs 1, LmPK inhibitor -6%, Tb PYK inh -9%, Sm TGR inh 20µM*, Giardia FBPA inh 2% and Shiga toxin inh -10.
Screening CC1=CCC(C(=O)O)C(C(=O)Nc2ccc(-c3nc4ccc(C)cc4s3)cc2)C1 (configuration not stated) returned Cycloheximide cs 54*, LmPK inhibitor 0%, Tb PYK inh -3%, Sm TGR inh -8%, Giardia FBPA inh 22% and Shiga toxin inh 104*.
Screening CCOC(=O)C1CCCN(CCC(=O)Nc2ccc(OC)cc2OC)C1 (configuration not stated) returned Tb PYK inh 3% and Sm TGR inh -1%.
Screening CCCN1C(=O)CC(Sc2ncccc2C(=O)O)C1=O (configuration not stated) returned Cycloheximide cs -2, LmPK inhibitor 3%, Tb PYK inh -1%, Sm TGR inh -2%, Giardia FBPA inh 3% and Shiga toxin inh -8.
`CCC(c1nnnn1CCc1ccccc1)N(Cc1ccco1)Cc1cc2cccc(C)c2[nH]c1=O` (configuration not stated) gave Cycloheximide cs 8, LmPK inhibitor 0%, Tb PYK inh -4%, Sm TGR inh -19%, Giardia FBPA inh 1% and Shiga toxin inh -2.
`Cc1nc(CSc2nsc(/C=C/N(C)C)c2C#N)cs1` gave Cycloheximide cs 29*, LmPK inhibitor 5%, Tb PYK inh -4%, Sm TGR inh -1%, Giardia FBPA inh inconclusive and Shiga toxin inh 103*.
For Cc1c(C(=O)O)cccc1-n1c(C)cc(/C=N/Nc2ccc([N+](=O)[O-])cn2)c1C the results were Cycloheximide cs 32*, LmPK inhibitor -1%, Tb PYK inh 8%, Sm TGR inh -26%, Giardia FBPA inh inconclusive and Shiga toxin inh 71*.
Screening CC(C)CC(=O)NC(=S)Nc1ccccn1 returned Cycloheximide cs 26*, LmPK inhibitor 2%, Tb PYK inh 8%, Sm TGR inh 29%, Giardia FBPA inh -29% and Shiga toxin inh 44.
O=C(CNC(=O)C1CCCCC1)Nc1ccccc1 was read as Cycloheximide cs 9, LmPK inhibitor -2%, Tb PYK inh 0%, Sm TGR inh -9%, Giardia FBPA inh 9% and Shiga toxin inh 3.
Screening O=[N+]([O-])/C(Cl)=C(/NCCO)C(Cl)=C(Cl)Cl returned Tb PYK inh 0%.
COC(=O)c1ccc(COC(=O)c2nn(C)c(=O)c3ccccc23)cc1 was read as Cycloheximide cs 23*, LmPK inhibitor 1%, Tb PYK inh 8%, Sm TGR inh 0%, Giardia FBPA inh 3% and Shiga toxin inh 57.
`CN(C)c1ccc(C(c2nnnn2CCOC(=O)Nc2ccc(Cl)cc2)N2CCOCC2)cc1` (configuration not stated) gave Cycloheximide cs 4, LmPK inhibitor 6%, Tb PYK inh -11%, Sm TGR inh 25µM*, Giardia FBPA inh inconclusive and Shiga toxin inh 11.
Screening CCOc1cc(C(=O)NC(=S)Nc2ccc(Cl)c(C(=O)O)c2)cc(OCC)c1OCC returned Cycloheximide cs -3, LmPK inhibitor 3%, Tb PYK inh -7%, Sm TGR inh 32µM*, Giardia FBPA inh -16% and Shiga toxin inh -11.
O=C(Nc1ccc(Cl)c(Cl)c1)Oc1ccc(NC(=O)c2ccco2)cc1 was read as Cycloheximide cs 22*, LmPK inhibitor 1%, Tb PYK inh -3%, Sm TGR inh -3%, Giardia FBPA inh -2% and Shiga toxin inh 23.
`O=C(c1cc(-c2cccs2)nc2ccccc12)N1CCN(S(=O)(=O)c2cccc(F)c2)CC1` gave Cycloheximide cs 32*, LmPK inhibitor -3%, Tb PYK inh 4%, Sm TGR inh 1%, Giardia FBPA inh 5% and Shiga toxin inh 30*.
`COc1cc(/C=N/NC(=O)/C(=C/c2ccccc2)CCO)ccc1O` gave Cycloheximide cs -3, LmPK inhibitor -1%, Tb PYK inh 1%, Sm TGR inh -1%, Giardia FBPA inh 2% and Shiga toxin inh -4.
For CSc1ncccc1C(=O)OCC(=O)Nc1ccc2c(c1)OCO2 the results were Cycloheximide cs 12, LmPK inhibitor 6%, Tb PYK inh 1%, Sm TGR inh -6%, Giardia FBPA inh -6% and Shiga toxin inh 35*.
`COc1ccccc1CNC(=S)NCCc1ccccc1` gave Cycloheximide cs 13, LmPK inhibitor -1%, Tb PYK inh 1%, Sm TGR inh 2%, Giardia FBPA inh -2% and Shiga toxin inh 47*.

Compound activity (PubChem BioAssay)
